According to PubChem BioAssay AID2462 (Broad Institute, 2010):
Among all 330,000 compounds or so, about 220 (0.067%) were called active. The sample as a whole holds a higher share of actives than the screen did. Values without a mark were called inactive.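 How the source made its calls: active means over half of replicate activation scores above 10%, or exactly half above 10 with the replicate mean above 10; inconclusive means replicate mean below 10 yet half the replicates above 10; inactive means over half of replicates below 10.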

assay: caspase 3/7 activation in MEF A1-2A-BIM cells, primary screen, A1 inhibitor project, cell-based, luminescence, HTS (AID 2462); details: Caspase-Glo 3/7 luminescence, 3 h, hits give high values, percent of clofoctol response, vehicle zero, concentration not given here

SMILES | caspase activation
Cc1cc(-n2cnc(-c3cn(C)nc3C)n2)no1 | 0.762%
Cc1ccccc1N1CCN(C2CCCN(C(=O)c3ocnc3C)C2)CC1 (centres undefined) | 0.888%
O=c1c2ccccc2ccc2ccc(P(=O)(O)O)cc12 | 0.843%
COc1ccc(C(=O)NCCSc2ccccc2C)cc1 | -1.26%
O=c1cc(CN2CCN(c3cccc(Cl)c3)CC2)c2cc3c(cc2o1)CCCC3 | 0.443%
CC(=O)c1ccccc1NC(=O)C1CC(=O)N(c2ccc3c(c2)OCCO3)C1 (centres undefined) | 0.41%
CSc1ccc(/C=C2\NC(=O)NC2=O)cc1 | -0.861%
CC1=C(C(N)=O)C(c2sccc2C)n2nnnc2N1 (centres undefined) | -0.851%
COc1cc2c(cc1OC)C(C(=O)Nc1cc(C)c(OC)c(C)c1)CC(=O)N2 (centres undefined) | 0.803%
ON=C1/C(=N\O)CC2(C/C1=N/O)OCCO2 | 0.622%
Cc1cc(NC(=O)CSc2nc3ccccc3n2CC(C)C)no1 | 0.633%
COc1ccc(S(=O)(=O)N(C)C[C@H]2Oc3ccc(NS(=O)(=O)c4cccs4)cc3CC(=O)N([C@H](C)CO)C[C@H]2C)cc1 | -0.719%
Cc1ccc(NC(=O)/C(=C/c2ccc([N+](=O)[O-])cc2)NC(=O)c2ccccc2)cc1 | -0.427%
COc1cc(C2C(N3C(=O)c4ccccc4C3=O)C(=O)N2c2ccc(C)c(C)c2)cc(OC)c1OC (centres undefined) | 0.266%
O=c1c(-c2ccccc2Cl)c[nH]n1-c1ccccc1 | -1.88%
COCCNc1ccc(-c2n[nH]c(=O)c3ccccc23)cc1[N+](=O)[O-] | -1.33%
Cc1ccc(S(=O)(=O)N2CCN(C(=O)CN3C(=O)NC(C)(c4ccc(Cl)cc4)C3=O)CC2)c(C)c1 (centres undefined) | -0.688%

SMILES | caspase activation
O=C1CCC(C(=O)N2CCCCO2)CN1Cc1cccc(C(F)(F)F)c1 (centres undefined) | 0.28%
O=C1c2ccccc2NC(c2ccccn2)N1NS(=O)(=O)c1ccccc1 (centres undefined) | 1.93%
COc1ccc(C2CC(=O)C=C(NCC3CCCO3)C2)cc1 (centres undefined) | 1.09%
Cc1ccc(C(=O)Nc2nnc(C3=COCCO3)o2)cc1C | 44.6% (active)
CCOC(=O)c1sc(N)c(C#N)c1COC(=O)C1=COCCO1 | 0.458%
COCCCNC(=O)C1CCN(c2ccc(N3CCOCC3)nn2)CC1 | 0.283%
CC12CCC(C(=O)N(NC(=O)c3ccccc3O)C1=O)C2(C)C (centres undefined) | 1.44%
CC(=O)Nc1ccc(Sc2ccccc2C(=O)N2CCCC2)cn1 | 0.126%
CC(C)CC(=O)c1c[nH]c(C(=O)NCc2ccccc2)c1 | 6.29% (active)
Cc1ccc(-c2nnc(CN3CCN(C)CC3)o2)cc1 | 0.0366%
Cc1c2cn[nH]c(=O)c2c(C)n1Cc1ccc(F)cc1 | -0.558%
CCCCCn1c(=O)c(C(=O)OCC)c(Cl)c2ccccc21 | 0.0442%
COc1ccc(C(=O)NCc2ccc(Cl)cc2)cc1S(=O)(=O)N1CCCC1 | -0.377%
Cc1ccc(-n2c(SCC(=O)Nc3ncc(Cl)cc3Cl)nc3ccccc32)cc1 | 0.221%
Cc1cc(C)n(S(=O)(=O)c2cccc([N+](=O)[O-])c2)n1 | 0.962%
Nc1nc(Br)c2ccccc2c1-c1ccc(F)cc1 | -0.0976%
CSCC[C@H](NC(=O)NCCc1ccc(F)cc1)C(=O)O | 0.319%
